Screens from PubChem BioAssay.
The list is not random: actives were taken first. Their share in the collection is about 2.8%.
DRD3 agonist = qHTS of D3 Dopamine Receptor Agonist: qHTS; D3R DiscoveRx beta-arrestin cells, luminescence, 90 min; max activation, %; AID 652048, 2013; D(3) dopamine receptor (Homo sapiens), P35462; actives 0.58% (n = 410,000); in the data active = max activation above about 30%
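Cells at 1500/well, incubated overnight, then treated with pinned compounds (dopamine as control) for 90 min at 37 degrees C. DiscoveRx reagent added for 30 - 60 minutes at room temperature; luminescence read.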
D3 antag = qHTS of D3 Dopamine Receptor Antagonist: qHTS; D(3) dopamine receptor (Homo sapiens), P35462; D3R cells, DiscoveRx beta-arrestin luminescence, antagonist mode; stronger effect = lower value; max response, negative = inhibition, %; actives 2.5% (n = 360,000); in the data active = max response below about -50%; inconclusive = no clear call, values can overlap the other calls
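Cells plated overnight at 1500 cells/well, then exposed to library compounds with dopamine controls for 90 minutes at 37 degrees C. DiscoveRx reagent added for 30–60 minutes at room temperature; luminescence read, quantitative HTS format.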
LDHA block = qHTS assay for inhibitors of human lactate dehydrogenase. AID 1347041, 2019. actives 0.15% (n = 480,000). activity change, % (values are at about 110 or 230 µM). purified LDHA, NADH/diaphorase-resazurin fluorescence; stronger effect = lower value; in the data active = activity change below about -30%; inconclusive = mostly about -25% to -30%
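Human LDH5 at 2 nM final in Tris HCl pH 7.4 with 0.06 mM NADH and 0.2 mM pyruvate, reacted 5 minutes at room temperature. Remaining NADH coupled via diaphorase/resazurin; resorufin fluorescence read at 0 and 20 minutes, normalized to enzyme-free and DMSO wells.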
PI4K2A inh = qHTS for small molecular inhibitors of PI4K2A; purified PI4K2A, ADP-Glo luminescence, 1 h; stronger effect = lower value; actives 0.13% (n = 420,000); Phosphatidylinositol 4-kinase type 2-alpha (Homo sapiens), Q9BTU6; activity change, negative = inhibition, % at 76.9 µM; in the data active = activity change below about -50%; inconclusive = mostly about -30% to -49%
Target sequence (Q9BTU6 whole entry, looked up): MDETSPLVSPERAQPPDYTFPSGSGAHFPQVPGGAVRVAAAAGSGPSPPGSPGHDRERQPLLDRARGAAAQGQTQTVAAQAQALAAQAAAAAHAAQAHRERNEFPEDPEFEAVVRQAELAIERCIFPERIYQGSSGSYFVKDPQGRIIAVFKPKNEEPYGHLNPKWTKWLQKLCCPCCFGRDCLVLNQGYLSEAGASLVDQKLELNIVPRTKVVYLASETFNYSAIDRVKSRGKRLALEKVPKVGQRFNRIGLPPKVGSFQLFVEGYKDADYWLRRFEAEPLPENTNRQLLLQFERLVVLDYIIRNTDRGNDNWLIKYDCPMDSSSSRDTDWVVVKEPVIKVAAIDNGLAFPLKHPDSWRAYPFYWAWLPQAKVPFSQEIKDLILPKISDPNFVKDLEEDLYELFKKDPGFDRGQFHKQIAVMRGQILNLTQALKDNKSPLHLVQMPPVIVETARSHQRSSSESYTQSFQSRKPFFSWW
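ADP-Glo luminescence measured ADP generated by PI4K2A enzyme (4 ug/mL before mixing) with 1.2 mM PI substrate (pre-mix) and 300 microM ATP (pre-mix). Tris pH7.5 buffer with MgCl2, Triton X-100; 1 h reaction at ambient temperature.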
Akt phos inh = HTS Assay for Inhibitors of Akt Phophorylation: Primary Screen; Neuro2A IGF-stimulated pAkt S473 HTRF, 20 min; stronger effect = lower value; activity change, % for hits at 50 µM; actives 0.32% (n = 360,000); in the data active = activity change below about -80%; inconclusive = mostly about -51% to -80%
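Neuro2A cells in DMEM with 0.5% FBS, overnight at 37 deg C, given compound at single 50 µM final, then IGF (6 nM final) for 20 min at 37 deg C. Lysed; phospho-Akt Ser473 by HTRF after 24 h, 665/615 ratio.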
RGS4 inh = Inhibitors of Regulator of G Protein Signaling (RGS) 4: qHTS. Regulator of G-protein signaling 4 (Homo sapiens), P49798. Transcreener GDP fluorescence polarization, RGS4-accelerated GTP hydrolysis. Potency, µM (titrated, usually from 114 µM), actives largely listed as inhibitors. actives 0.039% (n = 390,000). AID 504845, 2011; active = well fitted inhibition curve with a large enough effect; inconclusive = small, poorly fitted or top-dose-only effect; inactive = no such curve, though single readings can be large or run the other way; note: nearly all actives have a fitted effect of over 75% in size
Target sequence (P49798 whole entry, looked up): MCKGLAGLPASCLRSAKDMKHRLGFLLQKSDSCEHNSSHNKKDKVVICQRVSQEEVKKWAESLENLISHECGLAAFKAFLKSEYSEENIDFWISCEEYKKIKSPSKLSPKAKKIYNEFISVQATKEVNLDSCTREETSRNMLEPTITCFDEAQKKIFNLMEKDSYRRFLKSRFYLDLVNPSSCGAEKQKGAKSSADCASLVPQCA
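MLSMR compounds (23 nl, pin-transferred) preincubated 10 min at room temperature with a 500nM (2x) first reagent, then RGS4 at 900nM (2x) plus Transcreener GDP mix added; fluorescence polarization (620/688 nm) read before and after 90 min at 30 °C.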
Hits are given with their value; . = inactive; ? = inconclusive; / = no result given; [ ] = another dose, or the depositor's remark.

SMILES	DRD3 agonist	D3 antag	LDHA block	PI4K2A inh	Akt phos inh	RGS4 inh
COc1ccc(S(=O)(=O)NCCSCc2ccccc2C)cc1Br	.	.	.	.	-114%	.
CCCCc1nn2c(=O)cc(COC(=O)COc3ccccc3Cl)nc2s1	/	/	.	/	/	/
O=C1C=CC(=O)N1Cc1ccccc1	.	-139.5	.	.	/	?
CC(C)N1CCC(Nc2nc(-c3cccnc3)nc3ccccc23)CC1	/	/	.	/	/	/
Cc1ccc(OCCCCCCN2CCNCC2)c(Br)c1	.	.	.	.	.	.
CC1CCCN(CCOCCOc2ccc(Br)cc2Cl)C1 (configuration not stated)	.	-82.5	?	.	.	.
CC(Sc1nnc(-c2ccco2)n1-c1ccccc1)C(=O)NCc1ccc2c(c1)OCO2 (configuration not stated)	/	/	.	/	/	/
Cc1ccc(CN2C3CCCC2CC(NC(=O)c2ccc(C)cc2)C3)cc1 (configuration not stated)	.	-109	.	.	.	.
COc1ccccc1C(O)c1ncc(-c2cccc3ccccc23)[nH]1 (configuration not stated)	.	-56.7	.	.	.	/
CN1C(=O)Cc2cc(-c3csc(NC(C)(C)C)n3)ccc21	/	/	.	/	/	/
CCc1cc(=O)oc2cc(OC(C)C(=O)NC3CCCCCC3)ccc12 (configuration not stated)	/	/	.	/	/	/
CCOc1ccc(C(=O)Nc2ccc(O)c(-c3nc4ccccc4o3)c2)cc1Cl	/	/	.	/	/	/
CC(CN1CCN(Cc2ccccc2)CC1)c1ccccc1 (configuration not stated)	.	.	.	.	.	.
CC(CNC(=O)/C=C/c1ccc(C(C)(C)C)cc1)NC(=O)/C=C/c1ccc(C(C)(C)C)cc1 (configuration not stated)	/	/	.	/	/	/
CCc1nnc(N/N=C/c2ccccc2F)n1N	.	.	.	?	.	?
Cc1cc(C)n2ncc(-c3noc(C(=O)NCc4ccco4)n3)c2n1	/	/	.	/	/	/
N#Cc1c(NC(=O)c2cnccn2)sc2c1CCCC2	.	.	.	.	.	.
Cc1cn([C@H]2C[C@H](O)[C@@H](/C=C/C(=O)NCc3ccccc3)O2)c(=O)[nH]c1=O	.	.	.	.	.	/
C#CCOCCOCCOCCNc1nc(N2CCN(C(=O)[C@H]([C@@H](C)CC)n3cc(CCCN=C(N)N)nn3)CC2)nc(N2CCN(C(=O)[C@H](CCCCN)n3cc(CCC(=O)O)nn3)CC2)n1	47.7	.	.	.	.	.
Cn1c(-c2c(N)n(CCc3ccccc3)c3nc4ccccc4nc23)nc2ccccc21	46.3	.	.	.	.	.
CC[C@]12c3[nH]c4ccc(OC)cc4c3CCN1C(=O)C(CC(=O)NCCCn1ccnc1)C[C@@H]2C(=O)N1CCN(C(=O)c2ccco2)CC1 (some centres not stated)	.	.	.	.	.	.
COc1cc(OC)cc(-c2c(-c3cccs3)c3cc(-c4ccn[nH]4)ccc3n2C)c1	37	.	.	.	.	.
Cc1ccc(NC(=O)c2ccc(NCCN)c([N+](=O)[O-])c2)cc1	.	.	.	.	.	.
CC(C)=CCN1CCN(CCC2=C(C)CCCC2(C)C)CC1CCO (configuration not stated)	.	-90	.	.	.	.
Cc1ccc(C(=O)Nc2ccccc2)cc1NC(=O)CC(C)(C)CC(=O)O	/	/	.	/	/	/
SMILES	DRD3 agonist	D3 antag	LDHA block	PI4K2A inh	Akt phos inh	RGS4 inh
Cc1ccc(SCCOCCN2CCOCC2)cc1	.	.	.	.	.	.
O=C1/C(=C/c2ccccc2)CCc2ccc(Cl)nc21	.	-73.0	.	.	.	?
CC[C@@]12C(=O)N(c3ccc(C)cc3)C(=O)N1[C@H](c1cccc(C)c1)[C@@H]1C(=O)N(Cc3ccccc3)C(=O)[C@@H]12	30	.	.	.	.	.
Cc1cccc(NC(=O)c2ccc(C(=O)Nc3cccc(C)c3C)cc2)c1C	.	/	.	.	/	?
COc1cccc(-n2c(C)c(C)c3c2ncn2nc(-c4ccco4)nc32)c1	/	/	.	/	/	/
COc1ccc(Cl)cc1C(=O)OCc1cccc(COC(=O)c2cc(Cl)ccc2OC)c1	/	/	.	/	/	/
CCOCCCNC(=O)/C(C#N)=C\c1cccc(F)c1	/	/	.	/	/	/
CCN(CC)CCNCC(O)(c1ccc(Cl)cc1)c1ccc(Cl)cc1	.	-60	.	.	.	.
CC(=O)c1ccc(NC(=O)C(C)N2CCN(C/C=C/c3ccccc3)CC2)cc1 (configuration not stated)	.	?	.	.	.	.
Oc1ccc(/C=C/c2nc3c(ccc4ccccc43)s2)cc1	/	/	.	/	/	/
Cc1[nH][nH]c(=O)c1C(c1ccc(-c2ccc(Cl)c(C(=O)O)c2)o1)c1c(C)[nH][nH]c1=O	.	.	.	-59	.	.
N#Cc1cc2c(nc1N1CCN(C(C(=O)O)c3c[nH]c4cc(CO)ccc34)CC1)CCCC2 (configuration not stated)	/	/	.	/	/	/
COc1ccc2ccccc2c1CN1CCN(C(=O)c2ccccc2)CC1	.	?	.	.	.	.
O=C(CCSc1ccc(F)cc1)NCc1cccc(Cl)c1	/	/	.	/	/	/
CCOC(=O)c1ccc(NC(=O)c2nc[nH]c2C(=O)NCCCCNC(=O)c2[nH]cnc2C(=O)Nc2ccc(C(=O)OCC)cc2)cc1	.	.	.	.	.	.
CCC(C)NCCCCOc1ccc(Cl)cc1C (configuration not stated)	.	-60	.	.	.	.
O=c1[nH]c2ccccc2c(O)c1-[n+]1ccccc1	31.7	.	.	.	.	.
COc1cccc2c1C(=O)c1c(O)c3c(c(O)c1C2=O)C[C@@](O)(C(C)=O)C[C@@H]3O[C@H]1C[C@H](N)[C@H](O)[C@H](C)O1	.	-78	.	.	.	?
O=S(=O)(NCCC1=CCCCC1)c1cccc(S(=O)(=O)N2CCOCC2)c1	.	-72	.	.	.	.[11.4 µM]
CCCc1nc2c3ccccc3ccn2c1Cc1cccc(F)c1	.	-90	.	.	.	/
CC1CC(=S)Nc2ccccc2S1 (configuration not stated)	.	-77	.	.	.	.
Oc1cccc2ccc(/C=C/c3ccccc3Br)nc12	.	-114	.	.	.	.
Cc1nn(-c2ccc(N3CCCCC3)nn2)c(C)c1CCC(=O)NCCc1ccco1	/	/	.	/	/	/
Cc1ccc(C(Sc2ccccc2)C(Cn2cncn2)C(=O)c2ccccc2)cc1 (configuration not stated)	.	.	.	.	-103.8%	.
O=S(=O)(Nc1ccon1)c1cc(Cl)ccc1Cl	.	.	.	.	.	.
CC(C)(C)OC(=O)NCCc1nnc(S(=O)(=O)Cc2ccc(Cl)cc2Cl)o1	.	-71	.	.	.	.[11.4 µM]
CC1CCCN(CCOCCOc2ccc(Cl)cc2Br)C1 (configuration not stated)	.	-99.6	.	.	.	.
